In PubChem BioAssay AID811 (The Scripps Research Institute Molecular Screening Center, 2007):
About 10 (0.06%) of roughly 16,000 compounds were called active. The entries come from a sample that favours actives as a whole. Values without a mark were called inactive. Rule as the data show it: active = inhibition above about 45%; inactive = the rest.

target: Toll-like receptor 4 (Homo sapiens) (UniProt O00206); assay: inhibitors of human TLR4-MyD88 binding (AID 811); settings: Cell-based TLR4-MyD88 binding inhibition assay; at 10 µM; hits give high values
Sequence (O00206 whole entry, looked up): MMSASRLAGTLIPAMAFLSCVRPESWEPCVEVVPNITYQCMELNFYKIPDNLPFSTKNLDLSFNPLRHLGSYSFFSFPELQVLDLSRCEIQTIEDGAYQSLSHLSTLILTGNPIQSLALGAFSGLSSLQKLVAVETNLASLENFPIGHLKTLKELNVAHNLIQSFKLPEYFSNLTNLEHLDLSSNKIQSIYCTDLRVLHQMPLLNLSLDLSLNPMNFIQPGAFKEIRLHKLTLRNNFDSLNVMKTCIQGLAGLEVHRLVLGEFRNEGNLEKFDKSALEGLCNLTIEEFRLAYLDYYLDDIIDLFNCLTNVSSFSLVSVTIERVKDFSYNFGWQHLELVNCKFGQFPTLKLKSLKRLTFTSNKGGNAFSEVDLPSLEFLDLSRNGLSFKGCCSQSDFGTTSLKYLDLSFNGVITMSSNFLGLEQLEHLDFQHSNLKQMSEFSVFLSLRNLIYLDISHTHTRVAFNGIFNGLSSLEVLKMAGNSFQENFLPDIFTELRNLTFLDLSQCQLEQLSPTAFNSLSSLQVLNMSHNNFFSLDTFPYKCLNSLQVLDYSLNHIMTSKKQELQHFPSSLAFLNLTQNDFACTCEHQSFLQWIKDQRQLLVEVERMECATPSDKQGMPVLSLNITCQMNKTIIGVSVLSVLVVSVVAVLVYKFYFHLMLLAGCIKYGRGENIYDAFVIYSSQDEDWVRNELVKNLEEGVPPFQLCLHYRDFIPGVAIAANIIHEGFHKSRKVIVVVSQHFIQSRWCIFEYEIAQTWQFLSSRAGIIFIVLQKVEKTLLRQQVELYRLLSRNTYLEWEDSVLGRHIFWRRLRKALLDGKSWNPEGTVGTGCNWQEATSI

Going from O=C(CSc1nc2ccccc2o1)N1CCC(n2cccc2)CC1 to O=C(O)CC(CC(=O)N1CCOCC1)c1ccccc1 (stereo unspecified), the inhibition rises from -8.01% to -5.3%.

Compared with CC(C)(C)C(=O)OCC(N)=S, CC(C)(C)c1ccc(C(=O)CC(N)=O)cc1 is higher in inhibition: -7.02% for the first, -4.12% for the second.

Compared with CSc1c(C#N)c(N)nc(SCC(=O)c2ccc(OC(F)F)cc2)c1C#N, COC(=O)c1cnc(Oc2ccc(N)cc2)cc1C(F)(F)F is lower in inhibition: 1.37% for the first, -9.53% for the second.

First: O=C(O)c1ccccc1/C=N/Nc1cc(Cl)ccc1Cl
Second: O=C(CCc1ccc(O)cc1)N/N=C/c1cc(Cl)cc(Cl)c1O
The inhibition of the first is lower: -2.5% for the first, -1.07% for the second.

First: NC(=O)c1ccccc1OCCOc1ccccc1C(N)=O
Second: OCCNC(=S)Nc1ccccc1-c1ccccc1
The inhibition of the first is lower: -25.3% for the first, 6.35% for the second.

Going from CN(C)c1cccc2c1c(NC(=O)Nc1ccc(OCc3ccccc3)cc1)nn2C to CN(C(=O)Nc1ccc(Cl)cc1)n1cnc2ccccc2c1=O, the inhibition falls from -5.12% to -8.6%.

First: Cc1ccccc1NC(=O)NCc1ccco1
Second: O=C(NCc1ccccc1)c1cc2sccc2s1
The inhibition of the first is lower: 0.5% for the first, 3.11% for the second.

Compared with Cc1c(N/N=C(\C#N)c2nc3ccccc3[nH]2)c(=O)n(-c2ccccc2)n1C, CCOC(=O)c1cc(C)n(-c2cccc([N+](=O)[O-])c2)c1-c1ccccc1 is lower in inhibition: 3.99% for the first, -2.88% for the second.

First: CN(C)c1cc(-c2cc(Cl)sc2Cl)oc(=O)c1Cl
Second: CCc1cnc(NS(=O)(=O)c2cc(Cl)sc2Cl)nc1-c1c(F)cccc1F
The inhibition of the first is higher: -4.82% for the first, -8.06% for the second.

First: O/N=C/c1sccc1Oc1ccccc1
Second: C/C(=N\NC(N)=S)c1csc(-c2ccccc2)n1
The inhibition of the first is higher: 0.35% for the first, -3.92% for the second.

Compared with COC(OC)c1ccnc(SCC(=O)Nc2ccc(C(C)C)cc2)n1, CC(=O)Nc1ccc(C)cc1N=Cc1ccncc1 is higher in inhibition: -8.52% for the first, -3.13% for the second.

Compared with O=C(Nc1ccccc1N1CCOCC1)C1CCN(c2nccc(C(F)(F)F)n2)CC1, COC(=O)c1cnc(N2CCCN(C(=O)C3COc4ccccc4O3)CC2)nc1C(F)(F)F (stereo unspecified) is lower in inhibition: 1.1% for the first, -1.67% for the second.

Compared with CC1(C)CC(=O)c2c(NCc3ccco3)sc(C#N)c2C1, O=C(O)CC1(CC(=O)NCc2ccco2)CCCCC1 is lower in inhibition: 8.27% for the first, -10.3% for the second.

Going from COC(=O)c1sccc1-c1ccc(/C(C)=N/NC(N)=O)o1 to CC(=O)Nc1ccc(/C(N)=N/O)cc1, the inhibition rises from 0.98% to 1.86%.

First: Fc1cccc(Cl)c1CSc1nccn1-c1cccnc1
Second: O=[N+]([O-])c1ccc2ncccc2c1-n1cccc1
The inhibition of the first is higher: 5.59% for the first, 2.94% for the second.

Going from O=C(OCc1ccco1)c1cnc(Nc2ccc(OC(F)(F)F)cc2)nc1C(F)(F)F to O=C(NNC(=S)Nc1ccccc1Cl)c1ccc(OC(F)(F)F)cc1, the inhibition falls from 11.4% to 6.01%.

Going from N#Cc1c(N)nc2c3c1NC(O)(c1ccccc1)C(C#N)C3c1cc(Cl)ccc1O2 (stereo unspecified) to Cc1cc(NC(=O)c2cc(-c3ccccc3)c(C(F)(F)F)s2)no1, the inhibition falls from -1.34% to -1.45%.

First: Cc1nc2sc(-c3ccccc3)cc2c(=O)o1
Second: CCOC(=O)CN1C(=O)/C(=C\c2ccc(C)o2)N=C1c1ccccc1
The inhibition of the first is higher: 4.05% for the first, 0.42% for the second.

Compared with NS(=O)(=O)c1cc(Br)ccc1I, CN(C)C(=S)Nc1ccc(Br)cc1Cl is lower in inhibition: -0.48% for the first, -2.8% for the second.

Compared with O=C1CCN(Cc2ccccc2)C(=O)N1c1ccc2c(c1)CCO2, O=[N+]([O-])c1ccc2c(c1)CCN2S(=O)(=O)c1ccccc1 is higher in inhibition: -14.4% for the first, -5.05% for the second.

First: CCOC(=O)C1=C(C)NC(=O)NC1c1ccc(-c2cccc([N+](=O)[O-])c2)o1 (stereo unspecified)
Second: CCOC(=O)c1cnc2c(S(=O)(=O)C(C)C)csc2c1Sc1cccc(Cl)c1
The inhibition of the first is lower: -3.21% for the first, -1.87% for the second.

Compared with CC(CC(=O)O)Oc1ccc(Cl)cc1[N+](=O)[O-] (stereo unspecified), O=C(c1ccc(Oc2ccc(Cl)cc2)c([N+](=O)[O-])c1)N1CCCC1 is higher in inhibition: -0.53% for the first, 0.91% for the second.

First: CSc1nc(N/C=C(\C#N)C(=O)c2cccs2)n2nc(C)cc2n1
Second: CSc1nccc(-c2ccc(S(=O)(=O)n3nc(C)c(Br)c3C)s2)n1
The inhibition of the first is lower: -2.59% for the first, 2.65% for the second.

First: N#CCc1ccc(OC(=O)c2cccnc2)cc1
Second: CC(=O)c1ccc(C#Cc2ccccc2)cc1
The inhibition of the first is higher: -3.47% for the first, -5.26% for the second.

First: Clc1cncc(Cl)c1N/N=C/C1CC2C=CC1C2 (stereo unspecified)
Second: FC(F)(F)c1csc(N/N=C/c2ccccc2Cl)n1
The inhibition of the first is higher: 5.74% for the first, -1.14% for the second.

Going from O=C(O)c1onc2ccccc12 to CNC(=O)c1ccccc1I, the inhibition rises from -3.17% to -1.84%.

Going from CC(=O)OC1=CCC2C3CC[C@@]4(C)CC(OC(C)=O)CCC4(C)C3C(OC(C)=O)CC12C (stereo partly specified) to CC(=O)OCc1ccc(COC(C)=O)c(OC(C)=O)c1OC(C)=O, the inhibition falls from 5.37% to -11.5%.

First: CC(C)(C)NC(=O)[C@@H]1C[C@@H]2CCCC[C@@H]2CN1C(=O)c1ccno1
Second: CC(C)(C)NC(=O)N/N=C/c1[nH]ncc1Br
The inhibition of the first is lower: 2.92% for the first, 20.8% for the second.

Compared with CCOC(=O)c1nnc2c(Br)c(C)nn2c1C, CCOC(=O)Cn1sc2nc(C)cc(C)c2c1=O is lower in inhibition: 0.26% for the first, -2.32% for the second.

Going from CCc1ccnc(NS(=O)(=O)c2ccc3c(c2)OCCO3)c1 to NC(=O)c1cccc2c1OCCO2, the inhibition rises from -7.82% to 10.1%.

Compared with Cc1nc(C(=O)NNC(=S)Nc2ccccc2C(F)(F)F)cs1, CSc1sc(C(=O)Nc2cccc(C(F)(F)F)c2)cc1S(=O)(=O)C(C)C is higher in inhibition: -3.73% for the first, 0% for the second.

First: N/C(=N\OC(=O)c1ccc(Cl)cc1)c1cccc(CS(=O)(=O)c2ccccn2)c1
Second: CCCN(CCC)S(=O)(=O)c1ccc(C(=O)O/N=C(\C)c2ccccc2O)cc1
The inhibition of the first is lower: -5.81% for the first, 0.96% for the second.

First: CC(C)S(=O)(=O)/C(C#N)=C/NN1CCOCC1
Second: N/C(=N\S(=O)(=O)c1ccc(Cl)cc1)N1CCOCC1
The inhibition of the first is lower: -3.92% for the first, -3.11% for the second.

Compared with NC(=O)c1c(C(F)(F)F)cc(C(F)(F)F)cc1C(F)(F)F, O=C(CSc1c(F)c(F)c(C(=O)O)c(F)c1F)Nc1cccc(C(F)(F)F)c1 is higher in inhibition: -6.47% for the first, 7.76% for the second.

First: COc1ccccc1NC(=O)c1ccc(C#Cc2ccccc2)o1
Second: CS/C(=N\S(=O)(=O)c1ccccc1)NNc1ccccc1
The inhibition of the first is lower: -2.2% for the first, -1.96% for the second.

First: CC(C)[C@H]1COC(c2cccc(C3=N[C@@H](C(C)C)CO3)n2)=N1
Second: Cc1cc(-c2noc(-c3cccs3)n2)no1
The inhibition of the first is higher: 5.5% for the first, -6.63% for the second.

Going from Cc1cc(S(=O)(=O)O/N=C(\N)c2snnc2C)cc(C)c1F to Cc1nnsc1C(=O)N/N=C/c1ccccc1Cl, the inhibition falls from 11.7% to -4.11%.

Going from CC1(C)CC(=O)C=C(N2CCOCC2)C1 to O=[N+]([O-])c1ccc(N2CCC2)cc1, the inhibition rises from -0.03% to 8.05%.

First: CC(C)CCOS(=O)(=O)c1ccc2c(c1)Cc1cc(S(=O)(=O)OCCC(C)C)ccc1-2
Second: CCCN(CCC)S(=O)(=O)c1ccc(C(=O)NNC(=O)c2cc(OC)c(OC)c(OC)c2)cc1
The inhibition of the first is higher: 4.69% for the first, -4.25% for the second.

Compared with Cn1cnnc1SC/C=C/c1ccccc1, Cc1cccc(-c2noc(NC(=O)O/N=C/c3ccccc3)n2)c1 is higher in inhibition: -13.5% for the first, 5.92% for the second.

Compared with Cc1ccc2c(c1)C(=O)C(=O)S2, O=c1[nH]c2ccccc2s1 is lower in inhibition: 6.48% for the first, 2.88% for the second.

First: Cc1noc(C)c1S(=O)(=O)N1CCN(C2c3ccccc3-c3ccccc32)CC1
Second: O=C(Oc1ccccc1N1CCCCC1)c1sc2ccccc2c1Cl
The inhibition of the first is lower: -0.47% for the first, 4.69% for the second.

Going from CCOC(=O)Cn1cc(Cl)ccc1=O to Cn1cc(C(=O)Nc2ccc(F)c(Cl)c2)c(N)n1, the inhibition falls from -0.56% to -11.3%.

Compared with Cc1nn(C)c(C)c1Sc1nccc(-c2cccnc2)n1, Cc1nnc(Sc2ccc([N+](=O)[O-])c(Sc3nnc(C)s3)n2)s1 is higher in inhibition: -8.01% for the first, -6.36% for the second.

Going from CC(C)CC(F)Cc1cnc(=O)[nH]c1 (stereo unspecified) to O=S(=O)(CCSc1ccc(C(F)(F)F)cn1)CCSc1ccc(C(F)(F)F)cn1, the inhibition rises from -2.36% to 2.94%.

Going from Oc1ccc(-n2cncn2)cc1 to N/N=c1/nc2sccn2c2ncccc12, the inhibition rises from -7.43% to -0.03%.

Compared with Cc1ccc2sc(NC(=O)NC(=O)c3c(Cl)cccc3Cl)nc2c1, O=C(NNC(=S)Nc1ccc(S(=O)(=O)N2CCCCC2)cc1)c1ccncc1 is higher in inhibition: -10.8% for the first, 7.23% for the second.

Compared with CCOC(=O)c1ccc2nc(C(F)(F)F)cc(N3CCN(Cc4ccccc4)CC3)c2c1, Cc1ccc(C(=O)N2CCN(c3cccc4[nH]ccc34)CC2)cc1 is lower in inhibition: 3.69% for the first, -3.77% for the second.

Going from COC(=O)/C=C/c1cn(C2OCC(CO)C2O)c(=O)[nH]c1=O (stereo unspecified) to O=C1C2C3C=CC(O3)C2C(=O)N1OCc1ccc(OC(F)(F)F)cc1 (stereo unspecified), the inhibition falls from 5.73% to 4.1%.

Compared with N#C/C(=C\c1ccsc1Sc1ccc(Cl)cc1)S(=O)(=O)c1ccc(Cl)cc1, N#CC(c1cc2ccccc2cn1)c1ccc2c(c1[N+](=O)[O-])C(=O)c1ccccc1C2=O (stereo unspecified) is higher in inhibition: -3.72% for the first, 8.07% for the second.

O=c1oc2c3ccccc3c3oc(=O)sc3c2s1 was tested, and the inhibition was 50.3% (active).
